This note sets out measurements from PubChem BioAssay.

As a reminder, the inhibition is the share of the control response that was lost under treatment.

SMILES strings stand for the structures. Values without a mark were called inactive. How the calls were made is not given here.

The assay deals with Pantothenate synthetase (Mycobacterium tuberculosis (strain ATCC 25618 / H37Rv)) (UniProt P9WIL5). Briefly: Recombinant Mtb pantothenate synthetase (PanC) inhibitors, coupled enzyme, confirmatory (AID 375).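 Further: 0% = full reaction with vehicle and 100% = no enzyme background.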 Conditions: coupled enzyme assay; at 10 µM, hits give high values.
Chain of Pantothenate synthetase (Mycobacterium tuberculosis (strain ATCC 25618 / H37Rv)) (P9WIL5 whole entry, looked up): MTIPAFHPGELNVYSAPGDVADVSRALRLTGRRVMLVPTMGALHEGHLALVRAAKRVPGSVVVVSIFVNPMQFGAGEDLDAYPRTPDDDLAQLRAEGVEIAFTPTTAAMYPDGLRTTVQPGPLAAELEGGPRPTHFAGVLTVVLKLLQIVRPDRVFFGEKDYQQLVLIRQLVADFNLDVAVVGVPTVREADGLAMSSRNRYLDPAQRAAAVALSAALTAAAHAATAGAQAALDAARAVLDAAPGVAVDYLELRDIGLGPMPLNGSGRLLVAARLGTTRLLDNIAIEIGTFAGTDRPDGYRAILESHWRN
For the molecule `Cc1onc(-c2c(Cl)cccc2Cl)c1C(=O)NCCN1CCOCC1`, the inhibition was 6%.

`Cc1ccc(S(=O)(=O)N2CCCC2C(=O)OCc2nc3ccccc3s2)cc1` (stereo not given): the inhibition was 0%.

Take `CCOCCCNC(=O)CC1Oc2ccc(C)cc2NC1=O` (stereo not given): the inhibition is 0%.

For the molecule `CCOC(=O)N1CCN(C(=O)CSc2nnc(COc3ccccc3)o2)CC1`, the inhibition is 2%.

On to `COc1ccccc1CNC(=O)C1CCCN(S(=O)(=O)c2cnc[nH]2)C1` (stereo not given), for which the inhibition is 0%.

Take `COC(=O)c1cc(-c2ccccc2)sc1NC(=O)c1cc(C)on1`: the inhibition was 0%.

Take `CCOc1ccc(CSC(CC(=O)O)C(=O)O)cc1` (stereo not given): the inhibition is 6%.

Take `CC1Cc2cc(/C(O)=C3/C(=O)C(=O)N(CCN4CCOCC4)C3c3cccc(O)c3)ccc2O1` (stereo not given): the inhibition is 6%.

Consider `Cc1ccc(Cl)cc1N1CCN(C(=O)C2CCCN(S(=O)(=O)c3cnc[nH]3)C2)CC1` (stereo not given), for which the inhibition was 0%.

In the case of `N#CCSc1nc(-c2ccccc2)cs1`, the inhibition was 0%.

Consider `O=C(Nc1ccc2nn(-c3ccccc3)nc2c1)c1ccc(Br)o1`, for which the inhibition is 0%.

In the case of `CCn1cc(C2=NOC(C(=O)Nc3c(C)nn(Cc4ccc(F)cc4)c3C)C2)c(C)n1` (stereo not given), the inhibition was 0%.

With `O=C(CSc1nc(-c2ccccc2)cs1)NCc1ccco1`, the inhibition is 0%.

Take `Cc1[nH]c2ccccc2c(=O)c1CN(C)Cc1ccccc1`: the inhibition was 6%.

As for `CCc1ccc(Nc2cc(=O)n(C3CCCCC3)c(=O)[nH]2)cc1`, the inhibition was 0%.

Turning to `CCOC(=O)Cn1c(N2CCOCC2)nc2c1c(=O)[nH]c(=O)n2C`, the inhibition is 5%.

On to `O=C(CCN1C(=O)C2C3C=CC(C3)C2C1=O)Nc1c(F)cc(F)cc1Br` (stereo not given), for which the inhibition was 0%.

For the molecule `O=C(OCCCN1CCCC1)C1(c2ccccc2)CCCC1`, the inhibition was 1%.

As for `CCc1nnc(-n2nc(C)cc2-c2ccccc2)n1N`, the inhibition was 3%.

Turning to `CCOC(=O)N1CCN(C(=O)CCc2c(C)nc3c(c(C)nn3-c3ccc(C)c(C)c3)c2C)CC1`, the inhibition is 0%.

For the molecule `CC1=C(C(N)=O)C(c2ccncc2)n2nc(-c3ccccc3Cl)nc2N1` (stereo not given), the inhibition was 0%.

Take `Cn1c(CNc2nc(-c3ccccc3)cs2)nnc1SCC(=O)N1CCc2ccccc21`: the inhibition is 0%.

`CCOC(=O)Cc1c(C)c2c(O)cc(O)cc2oc1=O`: the inhibition was 8%.

`CC1CC(C)CN(CC(=O)Nc2ccc(S(N)(=O)=O)cc2)C1` (stereo not given): the inhibition was 0%.

In the case of `NC(=O)c1ccccc1NC(=O)CCCN1C(=O)CCC1=O`, the inhibition was 10%.

On to `Cc1ccc(-c2cc(C(=O)Nc3cc(C)ccc3C)[nH]n2)c(O)c1`, for which the inhibition is 0%.

As for `C=CCSc1nnc(NC(=O)c2ccc(S(=O)(=O)NCC3CCCO3)cc2)s1` (stereo not given), the inhibition is 1%.

For `N#Cc1cc2ccccc2nc1SCC(=O)Nc1ccccc1N1CCOCC1`, the inhibition was 0%.

In the case of `CCCCCCCC(=O)OCC(=O)[C@@]1(O)CC[C@H]2[C@@H]3CCC4=CC(=O)CC[C@]4(C)[C@H]3[C@@H](O)C[C@@]21C`, the inhibition is 1%.

As to `Cc1ccc(NC(=O)c2cc(S(=O)(=O)N3CCC4(CC3)OCCO4)ccc2F)cc1`, the inhibition is 0%.

Regarding `COc1ccc(N2CCN(CCCNC(=O)C3CCCN(S(=O)(=O)c4cnc[nH]4)C3)CC2)cc1` (stereo not given), the inhibition was 0%.

On to `CCCCC[C@H](O)/C=C/[C@@H]1[C@@H](CCCCCCC(=O)O)[C@@H](O)C[C@H]1O`, for which the inhibition is 0%.

In the case of `Nc1nc2n(n1)C(c1cccc(Cl)c1)CC(c1ccc(F)cc1)N2` (stereo not given), the inhibition was 0%.

As for `COc1cc(OC)cc(C(=O)NCc2n[nH]c(=S)n2-c2ccccc2OC)c1`, the inhibition is 0%.

Take `CCSc1nnc2c(n1)OC=Nc1ccc(Br)cc1-2`: the inhibition is 2%.

Regarding `COc1ccc(S(=O)(=O)N(C)C2CCN(C)CC2)cc1`, the inhibition was 0%.

With `c1nc(NCC2(N3CCOCC3)CCCCC2)c2ccsc2n1`, the inhibition was 0%.

Regarding `O=C(CSC1=NCCS1)NCc1ccco1`, the inhibition was 0%.

As to `O=C(CCc1ccc(S(=O)(=O)N2CCOCC2)cc1)NCCc1ccccn1`, the inhibition is 0%.

In the case of `O=C(OCC(=O)N1CCc2ccccc21)C1=COCCO1`, the inhibition was 0%.
